Compound activity deposited in PubChem by National Center for Advancing Translational Sciences (NCATS).
A selection: hits, their analogues and other compounds. The true share with any hit is near 19%.
DT40 TDP1 CPT: growth inhibition of DT40 Tdp1-/-;hTDP1 cells with camptothecin (screen for TDP1 inhibitors) | chicken DT40 Tdp1-/-;hTDP1 cells + 20 nM CPT, ATP luminescence, 48 h | Potency, µM (highest dose often 46.2 µM), inactives show top-dose activity change, negative = growth inhibition, hits mostly inhibitors | 420,000 compounds, 12% hits; note: potency is the fitted concentration of half-maximal effect; % is set by controls: 0 for no effect and ±100 for the full control effect; nearly all actives have a fitted effect of over 55% in size
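Chicken DT40 Tdp1-/- cells complemented with human TDP1, 400 cells/well, exposed to compounds plus 20 nM camptothecin for at least 48 h at 37 C; viability read as ATP content by CellTiter-Glo luminescence.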
TGFb SMAD3 inh: inhibitors of TGF-b signaling; 410,000 compounds, 1.2% hits; HepG2 CAGA-GFP TGF-b/SMAD3 reporter, GFP fluorescence, 18 h; TGF-beta stimulated, 500 pg/mL final; Potency, µM (series often up to 46.1 µM), for inactives: at the highest dose activity, negative = inhibition, actives largely listed as inhibitors; note: potency is the fitted concentration of half-maximal effect; % is set by controls: 0 for no effect and ±100 for the full control effect; nearly all actives have a fitted effect of over 65% in size
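HEPG2 CAGA-GFP reporter cells (1000/well, DMEM with 1% FBS) received compounds, then recombinant TGF-beta at 500 pg/mL final for 18 hours at 37 degrees C. Per-cell GFP summed per well was normalised to unstimulated and stimulated DMSO controls before curve fitting.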
TDP1 cell noCPT: qHTS for Inhibitors of human tyrosyl-DNA phosphodiesterase 1 (TDP1): qHTS in cells in absence of CPT; DT40 Tdp1-/- hTDP1 cells, no CPT, ATP luminescence, 48 h; Potency, µM (top dose mostly 46.2 µM), inactives show at the highest dose activity change, negative = growth inhibition, hits mostly inhibitors; 420,000 compounds, 15% hits; note: potency is the fitted concentration of half-maximal effect; % is set by controls: 0 for no effect and ±100 for the full control effect; nearly all actives have a fitted effect of over 55% in size
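Luminescent ATP content (CellTiter-Glo) served as the growth readout. Knockout chicken DT40 cells expressing human TDP1 were exposed to compounds without camptothecin for a minimum 48 hr at 37 °C.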
IL-1B inflam inh: inhibitors of inflammasome signaling (IL-1 beta secretion). 360,000 compounds, 4.7% hits. activity change, % at 57.5 µM. THP-1 LPS/ATP IL-1B secretion, AlphaLISA, 16 h; hits give low values; in the data active = activity change below about -50%; inconclusive = mostly about -30% to -49%; note: % is set by controls: 0 for no effect and ±100 for the full control effect
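THP-1 cells pretreated 1 hr with compounds (up to 57.5 uM final), then stimulated with LPS (250 ng/mL final) plus ATP (1.25 mM final); secreted IL-1B measured by AlphaLISA after 16 hr, decreased signal indicating inhibition.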
HepG2 tox: HepG2 cytotoxicity, counter-screen for TGF-b inhibitors; HepG2 CAGA-GFP viability, ATP luminescence, 18 h; Potency, µM (highest dose often 46.1 µM), for inactives: at the top dose activity change, negative = cytotoxicity, actives largely listed as cytotoxic; 410,000 compounds, 0.76% hits; AID 588856; note: potency is the fitted concentration of half-maximal effect
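CellTiter-Glo luminescence gave cytotoxicity after 18 hours at 37 degrees C. The cells were HepG2 CAGA-GFP in 1% FBS DMEM, stimulated with 500 pg/mL TGF-beta after compound addition. %Activity was normalised to no-cell wells (complete cell-killing) and DMSO (no toxicity), and curves were fitted and classified.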
TDP1 block: blocks human tyrosyl-DNA phosphodiesterase 1. recombinant TDP1, AlphaScreen DNA substrate cleavage. Potency, µM (series often up to 130 µM), inactives show at the top dose activity change, negative = inhibition, most hits filed as inhibitors. 350,000 compounds, 0.28% hits. AID 485290; note: potency is the fitted concentration of half-maximal effect; % is set by controls: 0 for no effect and ±100 for the full control effect; nearly all actives have a fitted effect of over 40% in size
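Signal: AlphaScreen proximity between streptavidin donor and anti-FITC acceptor beads on intact substrate. Reaction: Tdp1 1 nM, substrate 15 nM final, 5 min RT after 15 min compound preincubation.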
* marks the source's active call; other numbers are inactive results; ? = inconclusive; nt = not tested or not shown; [ ] = another dose, or the depositor's remark. Unless noted, calls come from the whole dose curve; as a rule, active = well fitted curve in the direction sought with a large enough effect; inconclusive = small, poorly fitted or top-dose-only effect, or another doubt; inactive = no such curve, though single readings can be large; an effect the other way counts as inactive or inconclusive.

SMILES | DT40 TDP1 CPT | TGFb SMAD3 inh | TDP1 cell noCPT | IL-1B inflam inh | HepG2 tox | TDP1 block
CCc1cc2c(COC(=O)c3cccc(NS(C)(=O)=O)c3)cc(=O)oc2cc1O | 16µM* | -14% | 10µM* | -13 | -22% | 10%
Cc1oc2ncn(C)c(=O)c2c1C(=O)NCCCN(Cc1ccccc1)C(C)C | 8% | 5% | 3% | nt | 0% | 4%
CC(=O)c1c(C)[nH]c(C(=O)NCCc2ccc(Cl)cc2)c1C | ? | 3% | -28% | -1 | -5% | 3%
Cc1cccc(NC(=O)C2CCCN(S(=O)(=O)c3ccc4c(c3)CCCC(=O)N4)C2)c1 (stereo not drawn) | nt | -6% | nt | nt | -25% | -2%
COc1ccccc1N(C(=O)CCl)c1cn(C(C)=O)c2ccccc12 | 4.6µM* | 11µM* | 4.6µM* | -60* | 11µM* | 6%
COC(=O)C(=O)Nc1cccc2cccnc12 | nt | 13% | nt | nt | 6% | 1%
CCOc1ccc(-c2nnc3ccc(SCC(=O)Nc4cc(C)on4)nn23)cc1 | 3% | 1% | -13% | 1 | -8% | -2%
CN(C)S(=O)(=O)c1cccc(C(=O)OCC(=O)Nc2sccc2C(N)=O)c1 | 15µM* | 4% | 21µM* | -17 | -2% | 1%
COc1ccc(-c2cc(C(=O)N(C)CCc3ccc(OC)c(OC)c3)c3ccccc3n2)cc1 | 15µM* | 3% | 23µM* | -5 | -4% | -5%
CC(C)C[C@H](NC(=O)c1[nH]cnc1C(=O)Nc1ccc(CNC(=O)OC(C)(C)C)cc1)C(=O)OCc1ccccc1 | ? | ? | 15µM* | -2 | -42% | 11%
COc1cccc(NC(=O)CN(C)C(=O)CSc2nc3ccccc3s2)c1 | ? | 5% | ? | 22 | -3% | 9%
COc1ccc(C(=O)/C(Br)=C\C(=O)O)cc1 | 2.7µM* | nt | ? | nt | nt | nt
CCCCCCCn1c(=N)n(CC(=O)c2ccco2)c2ccccc21 | 21µM* | ? | ? | -80* | -92% | 4%
Cc1nc(-c2cccc(S(=O)(=O)N3CCCC(C)C3)c2)cs1 (stereo not drawn) | 15µM* | -15% | ? | -16 | -31% | 3%
COc1ccc2[nH]cc(CCNC(=O)CC[C@H]3O[C@@H](n4cc(C)c(=O)[nH]c4=O)C[C@@H]3O)c2c1 | -2% | 16% | -3% | 12 | 11% | 0%[56.1 µM]
CCN1CCN(Cc2c(O)ccc3c2O/C(=C\C=C\c2ccccc2OC)C3=O)CC1 | ? | 92% | 18µM* | -23 | -12% | 4%
Cc1cc(Cl)ccc1OC(C)C(=O)N1CCCN(C(=O)C(C)Oc2ccc(Cl)cc2C)CC1 (stereo not drawn) | 21µM* | ? | 21µM* | -65* | -5% | 0%
COCCN(CC(=O)Nc1cccc(C)c1C)C(=O)c1ccc(S(=O)(=O)N2CCOCC2)cc1 | 4% | 0% | 8% | 4 | 3% | 0%
COc1ccc2cc3cc(C(=O)N4CCN(c5ccccc5)CC4)oc3nc2c1 | -28% | 27% | -4% | 13 | -4% | 7%
Cc1ccc(C(=O)Nc2ccc3oc(-c4ccncc4)nc3c2)c(Cl)c1 | -30% | -10% | ? | nt | -8% | nt
COc1ccc(NS(=O)(=O)c2cccc(NC(=O)NC3CCCCC3)c2)cc1 | ? | -8% | 23µM* | -69* | -19% | 3%
